# This is a sample that favours compounds with a hit; in the whole collection about 11% have one here.
# HCV inh: inhibitors of hepatitis C virus infection; Huh7.5.1 HCVcc-Cre infection, luciferase reporter, 44 h; Potency, µM (doses to about 41.8 µM), hits mostly inhibitors; 340,000 tested, 3.4% active; AID 651820
#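 Seed cells (1,000/well) for 4 h; treat with compound and infect with HCVcc-Cre, moi about 0.5. Incubate 44 h, then detect luciferase activity.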
# AmpC inh no detg: inhibitors of E. coli AmpC beta-lactamase without detergent; P00811; AmpC nitrocefin hydrolysis, absorbance 480 nm, 0.0001% Triton; Potency, µM (series often up to 57.1 µM), most hits filed as inhibitors; 330,000 tested, 0.52% active; also: nearly all actives have a fitted effect of over 20% in size
# Target sequence (P00811 whole entry, looked up): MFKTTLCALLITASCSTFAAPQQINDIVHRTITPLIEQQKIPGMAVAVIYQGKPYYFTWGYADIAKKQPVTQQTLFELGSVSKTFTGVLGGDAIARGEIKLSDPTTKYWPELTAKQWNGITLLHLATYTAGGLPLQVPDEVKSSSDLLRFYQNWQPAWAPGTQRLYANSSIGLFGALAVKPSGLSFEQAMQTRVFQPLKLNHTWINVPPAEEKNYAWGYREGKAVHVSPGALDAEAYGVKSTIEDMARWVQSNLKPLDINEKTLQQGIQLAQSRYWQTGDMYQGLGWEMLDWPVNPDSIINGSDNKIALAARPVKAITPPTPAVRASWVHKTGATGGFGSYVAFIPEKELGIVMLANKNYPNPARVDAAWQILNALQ
#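 20 mM phosphate pH 7.0 + 0.01% (detergent screen) or 0.0001% Triton X-100; 5.3 nM AmpC reagent; cpd preinc 15 min RT; nitrocefin (800 uM stock) to start; A480 q20 s × 4 min; Activity was normalised to no-enzyme and no-compound control wells.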
# Pf growth 96h: inhibits malaria parasite growth, 96 h | P. falciparum luciferase reporter growth, 96 h | Potency, µM (series often up to 28.7 µM), usual class: inhibitors | 320,000 tested, 6.9% active
#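 96 h incubation, 37 C, 5% CO2, of luciferase-reporter P. falciparum-infected RBCs (2% hematocrit, 0.05% parasitemia final) with test compounds; endpoint luminescence.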
# Pf growth 48h: inhibits P. falciparum growth in the first generation, 48 h; P. falciparum luciferase growth in erythrocytes, 48 h; Potency, µM (highest dose often 28.7 µM), most hits filed as inhibitors; 310,000 tested, 5.9% active
#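 Parasite viability was followed by luminescence of a genomically integrated firefly luciferase. Cultures held 0.1% parasitemia at 2% hematocrit (final), incubated under 5% CO2 at 37 C.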
# AmpC detergent: blocks E. coli AmpC beta-lactamase in detergent assay; Potency, µM (series often up to 114 µM), usual class: inhibitors; AmpC hydrolysis of nitrocefin, absorbance 480 nm, 0.01% Triton; P00811; 370,000 tested, 0.041% active; also: nearly all actives have a fitted effect of over 25% in size
#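 AmpC (5.3 nM in the dispensed reagent) in 20 mM phosphate pH 7.0 with 0.01% (detergent screen) or 0.0001% Triton X-100 was preincubated with compounds for 15 min at room temperature. Nitrocefin was then added from an 800 uM solution, and hydrolysis was followed at 480 nm.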
# AMA1-RON2 inh: inhibitors of Plasmodium falciparum AMA1-RON2 interaction; 360,000 tested, 0.2% active; AlphaScreen AMA1-biotinylated RON2 peptide binding; Potency, µM (doses to about 58.2 µM), actives largely listed as inhibitors; also: nearly all actives have a fitted effect of over 45% in size
#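 AMA1 (3D7) with his tag at 25 nM final met compounds first, then biotinylated RON2 peptide at 25 nM; detection used donor plus acceptor beads, 10 µg/mL apiece, read by AlphaScreen after 30 min at room temperature.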
# Numbers stand for hits; n = inactive; u = inconclusive; x = no result given; [ ] = remark or other dose. Calls follow the shape of the dose curve; as a rule, active = well fitted curve in the direction sought with a large enough effect; inconclusive = small, poorly fitted or top-dose-only effect, or another doubt; inactive = no such curve, though single readings can be large; an effect the other way counts as inactive or inconclusive.
SMILES,HCV inh,AmpC inh no detg,Pf growth 96h,Pf growth 48h,AmpC detergent,AMA1-RON2 inh
Cc1ccc(CN2c3ccccc3S(=O)(=O)c3ccccc32)cc1,x,x,x,x,n,x
C/C(=N\NC(=O)c1sccc1C)c1ccncc1,n,n,7.4µM,n,n,n
CCOC(=O)Cn1cc(C#N)c2cccc(CC)c21,n,n,0.74µM,u,n,n
Cc1ccc2oc(-c3cccc(NC(=O)c4ccc(N5CCC(C)CC5)c([N+](=O)[O-])c4)c3)nc2c1,x,x,x,x,n,x
Cc1cc(C)n(-c2ccc(NC(=O)C3CCCCN3C(=O)c3sccc3C)cc2)n1 (configuration not stated),u,n,15µM,n,n,n
Cc1ccc(Cn2ccn(Cc3ccccc3F)c(=O)c2=O)cc1,x,x,x,x,n,x
CC(=O)Nc1ccc(S(=O)(=O)N2CCN(CCCOc3ccccc3Cl)CC2)cc1,n,n,6.6µM,x,u,n
COC1=Cc2c(ccc3ccc(=O)oc23)OC1(C)C,u,n,x,7.4µM,n,n
CC1=C/C(=N\OS(=O)(=O)c2ccccc2)C(C(C)C)=CC1=O,u,n,n,u,n,u
COc1cc(-c2noc(C)c2-c2ccc3[nH]ccc3c2)cc(OC)c1OC,u,n,10µM,u,n,n
Cc1cccc(/N=C2/NC(=O)C(Cc3ccccc3)S2)n1 (configuration not stated),n,n,n,n,n,n
CC1CCCCC1NC(=O)Cc1ccc(S(=O)(=O)N2CCOCC2)s1 (configuration not stated),u,35µM,12µM,u,u,n
Cc1oc2c(c1C(=O)NCCO)CCCC2,n,n,0.0131µM,x,u,n
N/C(=N\OC(=O)C12CC3CC(CC(C3)C1)C2)c1ccncc1,n,n,u,10µM,n,n
COc1ccc(CNCCC(c2ccccc2)c2ccc3c(c2)OCO3)cc1 (configuration not stated),10µM,n,u,u,n,n
NS(=O)(=O)c1ccc(N=Nc2c(O)ccc3ccccc23)cc1,n,n,n[5.75 µM],n,n,u
CCN(CC)CCOC(=O)c1ccc(NC(=O)c2ccc(Cl)c(S(=O)(=O)N3CCCCCC3)c2)cc1,u,n[11.4 µM],4.1µM,u,n,n
O=C(CN(C(=O)CNS(=O)(=O)c1ccc(F)cc1)C1CCCC1)NCc1ccco1,n,n,n,n,n,n
CCOc1c(Br)cc(C2C=C(C(=O)O)Nc3ncnn32)cc1OC (configuration not stated),x,x,x,x,n,x
COc1ccc(S(=O)(=O)Nc2ccc3c(c2)n(C)c(=O)n3C)cc1OC,3.16µM,n,n,n,n,n
COc1ccc(CCNC(=O)c2cccc(NC(=O)CC3SC(N4CCCCC4)=NC3=O)c2)cc1OC (configuration not stated),n,n,u,12µM,n,n
COc1ccc(CCNC(=O)c2ccc(CN3CCC(Cc4ccccc4)CC3)cc2)cc1,u,n,u,u,n,n
O=C(CCN1C(=O)/C(=C/c2ccccc2Cl)SC1=S)NC1C=CS(=O)(=O)C1 (configuration not stated),u,28µM,u,n,n,n
NCC(c1ccc(Cl)cc1Cl)c1c[nH]c2ccccc12 (configuration not stated),u,n,u,u,n,n
Cn1nc(C(C)(C)C)cc1C(=O)NNC(=O)c1ccccc1Cl,u,n,n,n,n,n
SMILES,HCV inh,AmpC inh no detg,Pf growth 96h,Pf growth 48h,AmpC detergent,AMA1-RON2 inh
CC(=O)/C(=N\Nc1ccccc1)Oc1ccc([N+](=O)[O-])cc1,n,n,10µM,9.3µM,n,n
COc1ccc(C(C)=O)cc1CSc1nnc(Nc2c(C)cccc2C)s1,u,n,9.3µM,u,n,n
COc1cc(C2CC(=O)Oc3c(C(CCN4CCOCC4)c4ccc(N(C)C)cc4)c(OC)cc(OC)c32)cc(OC)c1OC (configuration not stated),n,n,u,12µM,n,u
COc1cc(OC)cc(C(=O)NCC(=O)NCCN2C(=O)S/C(=C\c3ccccc3Cl)C2=O)c1,10µM,n,u,u,n,n
CC(CC(=O)Nc1ccc(S(=O)(=O)N2CCOCC2)cc1)c1ccccc1 (configuration not stated),n,n,n,3.3µM,n,n
O=C1c2cccnc2C(=O)N1Cc1ccc(Cl)cc1,n,n,1.65µM,n,n,n
CCN1C(=O)C2(c3ccccc31)c1c(oc3ccccc3c1=O)C(=O)N2CCOC (configuration not stated),x,x,x,x,n,x
COc1ccc([C@@H]2[C@@H]3C(=O)N(C(C)(C)C)C(=O)[C@@H]3[C@]3(C)C(=O)N(c4cccc(C)c4)C(=O)N23)cc1,n,n,n,n,n,n
S=c1[nH]nc(-c2cccs2)n1/N=C/c1cn(-c2ccccc2)nc1-c1ccccc1,n,4µM,u,u,n,n
O=C(O)c1ccccc1C(=O)N1CCN(c2ncccn2)CC1,n,n,n,n,n,n
Cc1ccc(CNC(=O)C2CCCN(c3nc4c(C)cc(C)cc4s3)C2)cc1 (configuration not stated),x,x,x,x,n,x
Cc1cc(C(=O)C(=O)NC(C)C)c(C)n1-c1ccc([N+](=O)[O-])cc1,n,n,u,7.4µM,n,n
O=C(c1ccoc1)N1CCC2(CCCN(Cc3ccc(F)c(F)c3)C2)C1 (configuration not stated),x,n,12µM,u,n,n
CS(=O)(=O)N1CCc2cc(-c3csc(NC(=O)Cc4ccccc4)n3)ccc21,u,n,n,n,n,n
O=C(N/N=C/c1c[nH]c2ccccc12)c1cc(Br)ccc1O,n,u,n,n,n,n
CCCN(CC1CC1)C(=S)NC(=O)c1cc(Br)ccc1Cl,n,n,u,13.1µM,n,n
NC(=O)C1CCN(C2=C(Cl)C(=O)c3ccccc3C2=O)CC1,2.51µM,n,u,u,n,n
S=c1[nH]nc(COc2ccccc2)n1/N=C/C=C/c1ccco1,n,16µM,n,n,n,n
CCn1cc(C(=O)NCCc2ccc(Cl)cc2)c(=O)c2cc(S(=O)(=O)N3CCC(C)CC3)ccc21,x,x,x,x,n,x
O=C(C1=C[C@H](c2ccccc2)C[C@H](OCc2ccc(CO)cc2)O1)N1CCN(Cc2ccccc2)CC1,n,n,u,u,n,n
C=CCn1c(SCC(=O)NCCCC)nc2scc(-c3ccco3)c2c1=O,n,n,u,13.1µM,u,n
O=c1[nH]c2cc3c(cc2cc1C(c1nnnn1Cc1ccccc1)N1CCN2CCCC2C1)OCCO3 (configuration not stated),n,n,12µM,u,n,n
C[C@]12CC[C@H]3[C@@H](CC[C@]4(O)C[C@@H](O)CC[C@]34C=O)[C@@]1(O)CC[C@@H]2C1=CC(=O)OC1,0.562µM,n,n,n,n,n
Cc1cc(S(=O)(=O)n2ccnc2C(C)C)cc([N+](=O)[O-])c1C,x,x,x,x,n,x
CCOc1ccc(NC(=O)CN(c2ccc(C)cc2)S(=O)(=O)c2cccs2)cc1,x,x,x,x,n,x
COc1ccccc1-n1c(SCC(=O)Nc2ccc3c(c2)OCO3)nc2c(c1=O)SCC2,n,u,n,u,n,n

# Screening results as filed in PubChem BioAssay.
